# Assays:
# Experiment in all cases: PBM binding z-score (relative to random genomic background probes); higher = stronger binding; sequences stand for … in GC…GCGATTGACAGCGTAGAATGAAGG
# [1] = tested on: PPARg:RXRa DBDmut IVT, anti-RXR (DBD mutation: RXRa K156A/R161A, NR concentration 270 nM, RXRa partner concentration 90 nM)
# Summary of the method: (§1)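 Random background probes are the reference for binding z-scores. These scores derive from regression-normalized fluorescence on custom Agilent 4×180K protein-binding microarrays incubated 1 h with ligand-free nuclear receptor dimers. Binding was detected with antibodies against each partner (one per run).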
# [2] = tested on: PPARg:RXRa IVT, anti-PPARg (NR concentration 270 nM, RXRa partner concentration 90 nM)
# Summary of the method: as §1
# [3] = tested on: PPARg DBDmut:RXRa IVT, anti-PPARg (DBD mutation: PPARg1 K132A/R137A, NR concentration 270 nM, RXRa partner concentration 90 nM)
# Summary of the method: as §1
# [4] = tested on: PPARg DBDmut IVT, anti-PPARg (DBD mutation: PPARg1 K132A/R137A, NR concentration 270 nM)
# Summary of the method: as §1
# [5] = tested on: PPARg homodimer (NR concentration 180 nM)
# Summary of the method: as §1
# [6] = tested on: PXR:RXRa (NR concentration 270 nM, RXRa partner concentration 90 nM)
# Summary of the method: as §1
# [7] = tested on: PXR homodimer (NR concentration 270 nM)
# Summary of the method: as §1
# [8] = tested on: RARa:RXR (NR concentration 270 nM, RXRa partner concentration 90 nM)
# Summary of the method: as §1
# [9] = tested on: RARa homodimer (NR concentration 270 nM)
# Summary of the method: as §1
# [10] = tested on: RARb:RXRa (NR concentration 270 nM, RXRa partner concentration 90 nM)
# Summary of the method: as §1
# [11] = tested on: RARb homodimer (NR concentration 270 nM)
# Summary of the method: as §1
# [12] = tested on: RARg:RXRa (NR concentration 270 nM, RXRa partner concentration 90 nM)
# Summary of the method: as §1
# [13] = tested on: RARg homodimer (NR concentration 270 nM)
# Summary of the method: as §1
# [14] = tested on: RXRa DBDmut IVT, anti-RXR (DBD mutation: RXRa K156A/R161A, NR concentration 90 nM)
# Summary of the method: as §1
# [15] = tested on: RXRa homodimer (NR concentration 180 nM)
# Summary of the method: as §1
# [16] = tested on: THRa:RXRa (NR concentration 90 nM, RXRa partner concentration 90 nM)
# Summary of the method: as §1
# [17] = tested on: THRa homodimer (NR concentration 90 nM)
# Summary of the method: as §1
# [18] = tested on: VDR homodimer (NR concentration 270 nM)
# Summary of the method: as §1
Sequence,PBM binding z-score [1],PBM binding z-score [2],PBM binding z-score [3],PBM binding z-score [4],PBM binding z-score [5],PBM binding z-score [6],PBM binding z-score [7],PBM binding z-score [8],PBM binding z-score [9],PBM binding z-score [10],PBM binding z-score [11],PBM binding z-score [12],PBM binding z-score [13],PBM binding z-score [14],PBM binding z-score [15],PBM binding z-score [16],PBM binding z-score [17],PBM binding z-score [18]
CCTACTGGGCCACGAGAGGTCATTGATTCAGTGA,6.03,5.58,-0.253,-0.977,3.46,5.52,2.52,5.15,1.39,3.27,3.75,3.95,3.64,0.702,4.15,4,1.33,3.47
ATCTCTAGGTAAAGATAGTCCAGTGAATGCAAAT,2.01,1.66,1.44,0.736,0.414,-0.159,0.523,-0.259,0.93,-0.257,-0.17,0.22,0.658,0.0705,0.108,0.341,0.315,0.0378
CGAACTAGGTCATCCAGGACAGTGCATACATTGA,8.26,8.19,1.89,1.6,1.98,2.11,1.49,2.35,0.873,3.91,3.21,4.04,4.52,2.45,2.88,3.65,2.06,2.29
CGTCAATGTTCAAGGTAACGTAACAGAAAGCAGC,-0.165,0.397,0.371,0.433,0.235,0.00739,-0.0049,-0.00308,0.0887,0.375,-0.0496,0.0962,0.453,0.148,0.198,1.56,1.19,0.0285
TAGCCTAGCTCATGGGCCAGTATACCACGCGAAC,-1.04,-0.618,0.0751,-0.524,-0.407,-0.739,-0.677,-0.584,-0.475,-0.413,-0.141,-0.422,-0.314,-1.22,-0.408,-0.643,-0.48,-0.464
ATCTCTAGGTAAAGTTCAGTGAGAGATCGATAGA,2.11,2.62,1.04,0.672,1.57,1.77,1.52,1.01,0.975,2.58,2.43,1.84,2.47,1.21,1.06,1,0.0803,1.28
CCGAGTAGGTTCTGGGGCATTCAGGCAACGGTGA,1.08,1.69,-1.23,-1.34,0.223,-0.868,-0.237,-0.69,-0.226,0.00361,0.469,-0.508,-0.495,-0.0942,-0.58,0.118,0.0185,0.0206
TCTATTAGTTGATTAGGACAACCGAAACAGCGGA,2.5,0.979,0.853,1.57,1.65,0.749,0.881,0.862,2.34,0.68,0.549,0.758,0.926,1.39,0.79,1.84,1.63,1.03
CGTCAAAGTTCTACTAAGGTAACGTAAAGCACGC,0.0553,0.848,0.246,0.834,0.249,0.134,-0.028,0.398,-0.131,0.603,0.428,0.172,0.53,0.53,0.138,3.7,1.49,0.165
AGAATGACGTTATTAAGATCAGGGAATTGCGGTC,-0.6,-0.306,0.0629,0.222,-0.803,-0.327,-0.378,-0.472,-0.0308,-0.451,-0.448,-0.146,0.0594,-0.095,-0.18,-0.42,-0.892,-0.318
ACTAGTTGGTCAGCTGAGGTCTCACACAATTCGG,1.19,0.901,0.251,0.203,0.325,0.286,-0.249,0.165,0.106,1.05,1.08,0.511,0.774,0.296,0.296,2.7,0.829,-0.0195
TAGCCTAGGTCATGCGGGCCAGTAGAGTGTCGGC,1.93,2.8,-0.889,-0.693,0.316,1.39,-0.448,2.37,-0.56,3.75,3.12,3.98,4.71,0.541,3.5,2.96,0.801,0.486
AGAATGAGGTTAAGAGCAGGGAAACAGAATACAT,2.72,2.37,0.618,0.293,0.456,1.09,0.121,1.69,-0.0125,1.71,0.878,2,1.27,0.729,2.46,2.19,0.347,0.0105
CCTAATGGGCCAAAGGTCATTGATTCCAATGCTC,3.94,6.02,0.0676,-0.678,4.32,5.26,1.81,6.51,1.99,4.57,4.39,5.84,5.06,1.72,7.11,3.26,0.623,1.9
ACTATTAGTTGAGAGGAGGGCAACCGATAGGTTG,0.402,0.862,0.559,0.202,0.333,0.447,0.403,0.168,0.97,0.991,1.1,0.586,0.81,0.0671,0.396,1.32,-0.435,0.461
TCTCGGAGGACACGAAAGGTCAGATCTCGACATC,2.03,1.5,-0.0755,-0.793,2.23,3.88,0.563,3.78,0.369,4.15,4.71,4.58,4.87,1.53,3.65,3.82,1.45,1.13
